Hits are enriched below; roughly 0.36% of the tested compounds scored in any of these assays.
CXXC DNA block: qHTS Fluorescence Polarization Assay for Inhibitors of MLL CXXC domain - DNA interaction; Histone-lysine N-methyltransferase 2A (Homo sapiens), Q03164; MLL-CXXC / FITC-HOXA9 DNA fluorescence polarization; Potency, µM (titrated, usually from 115 µM), most hits filed as inhibitors; 290,000 tested, 0.037% active; AID 2662, 2010; active = well fitted inhibition curve with a large enough effect in the polarisation, with a control signal flat, not every such curve was filed as active; inconclusive = small, poorly fitted or top-dose-only effect, or effect the other way, or a change in a side signal; inactive = no such curve, though single readings can be large or run the other way; the % refers to the polarisation
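Fluorescence polarization: 7 uM MLL-CXXC (stock) preincubated 5 min with compounds, then 50 nM fluorescein-HOX-A9 DNA (stock) added; 30 min ambient. Buffer 50 mM Tris-HCl pH 7.5, 50 mM NaCl, 1 mM DTT, 0.05% BSA.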
TexasRed fluor: Total Fluorescence Counterscreen for Inhibitors of the Interaction of Thyroid Hormone Receptor and Steroid Receptor Coregulator 2; TRb/SRC2 Texas Red total fluorescence interference; Potency, µM (top dose mostly 106 µM); 280,000 tested, 0.29% active; active = well fitted curve in either direction with a large enough effect; inconclusive = small, poorly fitted or top-dose-only effect
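Flags fluorescent or light-absorbing compounds by total fluorescence, S + 2P, at 555 nm excitation and 632 nm emission. Mixture: 20 nM Texas Red SRC2 peptide, 0.6 uM human TRb LBD, 1 uM T3, 5% DMSO; compound exposure 5 h at ambient temperature.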
TRb SRC2 PPI: qHTS for Inhibitors of the Interaction of Thyroid Hormone Receptor and Steroid Receptor Coregulator 2. TRbeta-SRC2 peptide binding, fluorescence polarization; receptor liganded with 1 µM T3. Potency, µM (top dose mostly 106 µM), actives largely listed as inhibitors. 280,000 tested, 0.065% active. AID 1469, 2008; active = well fitted inhibition curve with a large enough effect; inconclusive = small, poorly fitted or top-dose-only effect, or effect the other way; note: nearly all actives have a fitted effect of over 50% in size
Target sequence (P10828 whole entry, looked up): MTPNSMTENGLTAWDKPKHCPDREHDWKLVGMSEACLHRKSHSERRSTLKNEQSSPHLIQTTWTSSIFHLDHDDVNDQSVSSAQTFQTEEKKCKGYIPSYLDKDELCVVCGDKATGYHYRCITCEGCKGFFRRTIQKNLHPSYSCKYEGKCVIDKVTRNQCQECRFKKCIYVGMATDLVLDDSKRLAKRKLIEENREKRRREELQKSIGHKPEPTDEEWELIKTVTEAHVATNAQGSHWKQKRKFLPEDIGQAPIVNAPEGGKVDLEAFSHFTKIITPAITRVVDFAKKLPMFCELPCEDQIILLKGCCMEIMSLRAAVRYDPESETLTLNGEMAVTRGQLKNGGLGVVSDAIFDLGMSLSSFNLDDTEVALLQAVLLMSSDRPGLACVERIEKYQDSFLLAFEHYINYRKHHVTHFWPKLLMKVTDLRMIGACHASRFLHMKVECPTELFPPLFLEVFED
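Human TRb LBD (0.6 uM) plus Texas Red-labeled SRC2 peptide (20 nM), 1uM T3, 5% DMSO, 5 hr at ambient temperature. Decreased polarization (555/632 nm) flags inhibition; data normalized to free and bound peptide controls.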
Menin MLL FP FL: qHTS Assay for Inhibitors Targeting the Menin-MLL Interaction in MLL Related Leukemias: Competition With Fluorescein Labeled MLL-derived Peptide; Fluorescence polarization, fluorescein-MLL peptide displacement from menin; 290,000 tested, under 10 active; FP activity change, % at 61.4 µM; AID 1766, 2009; active = well fitted curve in the direction sought with a large enough effect in the polarisation, not every such curve was filed as active; inconclusive = small, poorly fitted or top-dose-only effect, or effect the other way, or a change in a side signal; inactive = no such curve, though single readings can be large or run the other way; the % refers to the polarisation
Menin MLL FP TR: qHTS Assay for Inhibitors Targeting the Menin-MLL Interaction in MLL Related Leukemias: Competition With Texas Red Labeled MLL-derived Mutant Peptide. O00255. Menin + Texas Red MLL mutant peptide, fluorescence polarization. Potency, µM (doses to about 61.6 µM), hits mostly inhibitors. 270,000 tested, 0.23% active. AID 1768, 2009; active = well fitted inhibition curve with a large enough effect in the polarisation, with a control signal flat, not every such curve was filed as active; inconclusive = small, poorly fitted or top-dose-only effect, or effect the other way, or a change in a side signal; inactive = no such curve, though single readings can be large or run the other way; the % refers to the polarisation
Numbers stand for hits; – = inactive; ? = inconclusive; · = not tested or not shown; ! = not active in a repeat; [ ] = remark or other dose.

SMILES | CXXC DNA block | TexasRed fluor | TRb SRC2 PPI | Menin MLL FP FL | Menin MLL FP TR
O=C1COc2ccc(-c3cc(-c4ccccc4)c4c(n3)-c3ccccc3OC4)cc2N1 | · | – | – | · | ·
COc1ccc(C2CC(=O)c3cc(-c4nc(-c5cccc([N+](=O)[O-])c5)cs4)c(=O)n(-c4ccccc4C)c3C2)cc1 (configuration not stated) | · | 89µM[quencher] | – | · | ·
C[C@H]1Cc2c(COc3ccccc3)nc3c(c2CO1)CN(C(=O)Cc1cccs1)CC3 | · | –[11.2 µM] | –[11.2 µM] | –[11.7 µM] | –[11.7 µM]
O=C1OC2(c3cc(Br)c(O)c(Br)c3Oc3c2cc(Br)c(O)c3Br)c2c(Cl)c(Cl)c(Cl)c(Cl)c21 | · | ? | 2.5µM | · | ·
O=C(O)C1(C(=O)Nc2ccc(Cl)cc2Cl)CC1 | · | – | – | · | ·
COc1ccc(/C=C/C(=O)O)cc1 | – | 45µM![fluorescent] | 25µM! | – | –
Cc1ccc(S(=O)(=O)/N=C2/C=C(Sc3ncn[nH]3)C(=O)c3ccccc32)c(C)c1 | – | – | 28µM | – | ?
O=C(O)c1c(Cl)c(Cl)c(Cl)c(Cl)c1-c1c2cc(I)c(=O)c(I)c-2oc2c(I)c(O)c(I)cc12 | ? | 2.8µM[fluorescent] | 5µM | ? | ?
Cc1ccc(CNc2ncnc3c2nc2n3CCCC2)cc1 | · | – | – | · | ·
CC(C)O.CC(C)O.CC(C)O.CC(C)O.[Ti] | · | – | – | · | ·
Cc1ccc(N=C2C(=O)Nc3ccccc32)cc1 | – | · | · | – | –
Cc1ccc(Nc2ncnc3c2nc2n3CCCC2)c(Br)c1 | · | 20µM[quencher] | – | · | ·
COc1ccc(C2CC(=O)c3cc(-c4nc(-c5cccc([N+](=O)[O-])c5)cs4)c(=O)n(-c4ccccc4)c3C2)cc1 (configuration not stated) | · | – | – | · | ·
Cc1ccc(S(=O)(=O)/N=C2/C=C(Sc3ncn[nH]3)C(=O)c3ccccc32)cc1 | – | – | 28µM | – | ?
O=C(N/N=C/c1ccc(Sc2ccccn2)o1)c1cc2ccccc2cc1O | – | 32µM[quencher] | ? | – | ?
COc1ccc(CNc2ncnc3c2nc2n3CCCC2)cc1 | · | 18µM[quencher] | – | · | ·
CCOc1cc(CNCCSc2nnnn2C)cc(Cl)c1OCc1ccc(Cl)cc1 | · | 20µM[quencher] | – | · | ·
CCN1C=C(Cc2ccccc2C)C2=C(C1)C(c1ccccc1C)C(C#N)=C(N)O2 (configuration not stated) | – | 45µM[fluorescent] | ? | ? | ?
O=c1c(-c2cc(-c3ccccc3)nc3c2COc2ccccc2-3)coc2ccc(Cl)cc12 | · | 20µM[quencher] | – | · | ·
Cc1nnc(SCC(=O)Nc2ccc(Br)cc2)[nH]c1=O | · | 45µM[quencher] | – | · | ·
COc1ccccc1N1CCN(c2ccc(=O)n(CC(=O)Nc3ccc(F)c(F)c3)n2)CC1 | · | – | – | · | ·
Cc1cccc2c1NC(C)CC2C (configuration not stated) | – | – | – | – | 25µM
COC(=O)C(C)Sc1nnc2cc(C)c3cc(C)cc(C)c3n12 (configuration not stated) | · | 0.071µM[quencher] | – | · | ·
Cc1nc(N2CCOCC2)c2c(C(=O)N3CCN(c4cccc(C)c4C)CC3)c(C)oc2n1 | · | – | – | · | ·
Cc1ccc(N2C(=O)CS(=O)(=O)C23C(=O)Nc2ccccc23)cc1C (configuration not stated) | · | – | – | · | ·
SMILES | CXXC DNA block | TexasRed fluor | TRb SRC2 PPI | Menin MLL FP FL | Menin MLL FP TR
C=CCOC(=O)CC(C)C | · | – | – | · | ·
O=[N+]([O-])c1ccccc1/C=N\Nc1nccs1 | – | · | · | – | –
CS(=O)(=O)N1CCC[C@@]2(CCN(C(c3ccccc3)c3ccccc3)C2)C1 | · | · | · | – | –
COc1ncc2nc(-c3ccccc3)c(=O)n(-c3ccccc3)c2n1 | · | · | · | – | –
O=C(Nc1cccc(F)c1)[C@@H](c1ccccc1)N1Cc2ccccc2C1=O | · | – | – | · | ·
CCCCn1nc(NC(=O)c2cccc(Cl)c2)c2cc3ccccc3nc21 | · | – | – | · | ·
O=C1C2C3c4ccccc4C(c4ccccc43)C2C(=O)N1c1nc(-c2ccccc2)cs1 (configuration not stated) | – | – | – | – | 11µM
O=C1OC2(CCCCC2)CC2=C1C1O[C@](CCCCN3C(=O)c4ccccc4C3=O)(Cc3ccccc31)O2 | –[23 µM] | · | · | –[11.7 µM] | –[11.7 µM]
c1ccc(-n2nnnc2CN2CCOCC2)cc1 | – | 1585µM[quencher] | – | – | –
CCN1/C(=C/C(C)=C/c2sc3ccccc3[n+]2CC)Sc2ccccc21 | ? | 20µM[fluorescent] | ? | ? | ?
CC1=C(CCC(=O)O)c2cc3nc(cc4[nH]c(cc5[nH]c(cc1n2)c(C)c5C(C)O)c(C)c4C(C)O)C(C)=C3CCC(=O)O (configuration not stated) | · | 44.7µM[fluorescent] | 35.5µM | – | ?
O=[N+]([O-])c1cc(/C=N\Nc2nccs2)ccc1O | – | 25.1µM[quencher] | ? | – | ?
COC(=O)c1cc2c(-c3ccccc3)c(C)c3ccccn3c-2c1C(=O)OC | – | – | – | ? | 35µM
O=C(Cl)c1ccc(C(=O)Cl)cc1 | · | – | – | · | ·
CCN(CC)c1ccc(N=C2C(=O)Nc3ccccc32)cc1 | – | · | · | – | 22µM
Cc1nc2c([nH]1)c(=O)n(C)c(=O)n2Cc1ccco1 | – | – | – | ? | 15.8µM!
CCCCCSc1nc2sc3c(c2c(=O)n1-c1ccc(OC)cc1)CCN(C(C)=O)C3 | · | 22µM[quencher] | ? | · | ·
CCOC(=O)CC(NC(=O)c1cc2cc(Cl)ccc2oc1=O)c1ccc(C)cc1 (configuration not stated) | · | 14µM[quencher] | – | · | ·
CCOC(=O)c1c(C)[nH]c(CCC(=O)Nc2ccc(C)c(F)c2)c1C | · | – | – | · | ·
CC(=O)c1c(O)cc(O)c(C(C)=O)c1O | – | – | – | – | ·
O=C1COc2ccc(-c3cc(-c4ccc(Cl)cc4)c4c(n3)-c3ccccc3OC4)cc2N1 | · | 10µM[quencher] | – | · | ·
CCCN1C=CC(=C/C=C(\C#N)C(=O)OCC)C=C1 | ? | – | – | ? | –
Cc1ccc(S(=O)(=O)C(I)I)cc1 | · | – | – | · | ·
COC(=O)c1ccc(C(/C=C/[C@@H](C)C(=O)NCCc2c[nH]c3ccccc23)NC(=O)OCc2ccccc2)cc1 (some centres not stated) | · | – | – | – | –
C/C(=C\C(C)CC(C)CC(C)C)C1CC(=O)OC1=O (configuration not stated) | · | – | – | · | ·
Nc1c(S(=O)(=O)O)cc(Nc2ccc(Cl)cc2)c2c1C(=O)c1ccccc1C2=O | · | ? | – | – | ?
NNS(=O)(=O)c1ccc(Oc2ccc(S(=O)(=O)NN)cc2)cc1 | · | – | – | · | ·

Assay outcomes from PubChem BioAssay.
